{"source": "PubChem BioAssay AID1851", "about": "(National Center for Advancing Translational Sciences (NCATS), 2009)", "note": "About 2,600 (16%) of roughly 16,000 compounds were called active. Another 20% or so got no clear call; they are omitted. Only a sample is shown. Values without a mark were called inactive. Calls come from the whole dose curve; as a rule, active = well fitted curve in the direction sought with a large enough effect; inconclusive = small, poorly fitted or top-dose-only effect, or effect the other way; inactive = no such curve, though single readings can be large or run the other way. % is set by controls: 0 for no effect and ±100 for the full control effect.", "data": [{"target": "Cytochrome P450 2D6 (Homo sapiens) (UniProt P10635)", "sequence (P10635 whole entry, looked up)": "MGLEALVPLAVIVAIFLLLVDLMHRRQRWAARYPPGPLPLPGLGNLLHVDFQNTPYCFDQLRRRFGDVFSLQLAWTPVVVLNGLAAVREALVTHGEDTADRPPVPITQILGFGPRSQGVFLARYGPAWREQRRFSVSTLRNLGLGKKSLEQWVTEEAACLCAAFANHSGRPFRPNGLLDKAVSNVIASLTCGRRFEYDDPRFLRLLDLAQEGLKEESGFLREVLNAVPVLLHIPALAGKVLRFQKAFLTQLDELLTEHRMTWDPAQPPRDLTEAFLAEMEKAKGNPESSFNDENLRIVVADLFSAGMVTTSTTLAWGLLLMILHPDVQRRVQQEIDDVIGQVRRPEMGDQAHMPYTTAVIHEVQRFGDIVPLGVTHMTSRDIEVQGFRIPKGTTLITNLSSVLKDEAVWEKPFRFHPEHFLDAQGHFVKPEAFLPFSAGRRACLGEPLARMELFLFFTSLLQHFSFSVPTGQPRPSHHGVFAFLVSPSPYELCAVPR", "assay": "Cytochrome panel assay with activity outcomes", "settings": "recombinant CYP, pro-luciferin dealkylation, luminescence, p450-cyp2d6; series mostly up to 57.1 µM; activity, negative = inhibition: at the top concentration", "values": [{"smiles": "O=C(NCC(c1cccs1)N1CCOCC1)c1ccco1", "note": "(configuration not stated)", "activity, negative = inhibition": "-12.5%"}, {"smiles": "Cc1cccc(OCCSCc2nc3ccccc3[nH]2)c1", "AC50": "0.282 µM (active)"}, {"smiles": "CC1(C)C2([N+](=O)[O-])CN3CC1([N+](=O)[O-])CN(C2)C3c1ccccc1", "note": "(configuration not stated)", "activity, negative = inhibition": "15.6%"}, {"smiles": "COCCNc1ccnc(-c2ccccc2C(F)(F)F)n1", "activity, negative = inhibition": "2.1%"}, {"smiles": "CCC(C)C(NS(=O)(=O)c1ccc(C)cc1)C(=O)Oc1ccc2c3c(c(=O)oc2c1)CCC3", "note": "(configuration not stated)", "activity, negative = inhibition": "-13.9%"}, {"smiles": "CC(C)(C)OC(=O)COc1cc(OCC(=O)OC(C)(C)C)c2c(=O)cc(-c3ccccc3)oc2c1", "activity, negative = inhibition": "4.28%"}, {"smiles": "O=C1C=C(NCCN2CCOCC2)CC(c2ccccc2)C1", "note": "(configuration not stated)", "activity, negative = inhibition": "-11.2%"}, {"smiles": "CCOC(=O)c1c(C)[nH]c2ccc3c(c12)CN1CCc2cc(OC)ccc2[C@@H]1O3", "activity, negative = inhibition": "5.97%"}, {"smiles": "C/C(CCN1CCc2nc(-c3ccccc3)c(-c3ccccc3)cc2C1)=N\\OC[C@@H](O)COCc1ccco1", "activity, negative = inhibition": "7.77% [at 11.4 µM]"}, {"smiles": "O=C(ON=C1CCN(S(=O)(=O)c2ccccc2)CC1)c1ccccc1", "activity, negative = inhibition": "-11.1%"}, {"smiles": "FC(F)(F)c1cc(CN2CC3(CCNCC3)C2)cc(C(F)(F)F)c1", "activity, negative = inhibition": "-16.5%"}, {"smiles": "CNNCc1ccc(C(=O)NC(C)C)cc1", "activity, negative = inhibition": "-6.86% [at 25.6 µM]"}, {"smiles": "c1ccc(-c2cccc(N3CC[C@@]4(CCCNC4)C3)c2)cc1", "AC50": "10 µM (active)"}, {"smiles": "CCSC1=C(C#N)C2(CCCCC2)C(C#N)=C(N)N1", "AC50": "15.8 µM (active)"}, {"smiles": "Cn1nc(-c2ccc(N3CCOCC3)c(NS(=O)(=O)c3ccc(Cl)cc3)c2)c2ccccc2c1=O", "activity, negative = inhibition": "-7.84%"}, {"smiles": "O=C(C(Cc1ccccc1)N1C(=O)C2C3CCC(C3)C2C1=O)N1CCCCC1", "note": "(configuration not stated)", "activity, negative = inhibition": "-5.07%"}, {"smiles": "CCOc1c2ccc(C(=O)NCc3ccccc3OC)cc2nn1CC", "activity, negative = inhibition": "-13.2%"}, {"smiles": "CCC1C(=O)OCC1Cc1cncn1C", "note": "(configuration not stated)", "activity, negative = inhibition": "-17.8%"}, {"smiles": "COc1ccccc1CNC(=O)CCCn1c(=O)c2ccccc2n(CC(=O)NC2CCCC2)c1=O", "activity, negative = inhibition": "-29.3%"}, {"smiles": "O=C(Nc1nnc(SCc2c(Cl)cccc2Cl)s1)C1CCCO1", "note": "(configuration not stated)", "activity, negative = inhibition": "-22.2%"}, {"smiles": "C=CCNC(=S)N/N=C/c1ccc(-c2cc(Cl)ccc2Cl)o1", "activity, negative = inhibition": "8.52%"}, {"smiles": "Cc1c(C)n(C(=O)CN2CCC(C)CC2)c2ccccc12", "AC50": "3.16 µM (active)"}, {"smiles": "CN(C)CCOC(=O)[C@@H](c1ccccc1)C1(O)CCCC1", "activity, negative = inhibition": "-6.43% [at 25.6 µM]"}, {"smiles": "COc1ccc(C(=O)N/C(=C/c2cccs2)C(=O)NCCCn2ccnc2)cc1OC", "activity, negative = inhibition": "-6.39%"}, {"smiles": "CC(=O)NCc1c(Cl)cccc1-n1cccc1", "activity, negative = inhibition": "-25.8%"}, {"smiles": "O=C(CN(c1ccccc1)S(=O)(=O)c1ccccc1[N+](=O)[O-])NN=C1CCCCCCC1", "AC50": "4.47 µM (active)"}, {"smiles": "N#C/C(=C(\\O)C(=O)O)c1ccc(-c2cccc3ccccc23)cc1", "activity, negative = inhibition": "14.5% [at 11.4 µM]"}, {"smiles": "Cc1cccc(CNc2cc(-c3ccc(C(=O)N(C)C)cc3)ncn2)c1", "activity, negative = inhibition": "-3%"}, {"smiles": "COc1ccccc1NC(=O)Nc1nnc(-c2ccco2)s1", "activity, negative = inhibition": "-1.54%"}, {"smiles": "O=C(NCC1CCCO1)C(c1cccnc1)N(C(=O)Cc1cccs1)c1cccnc1", "note": "(configuration not stated)", "activity, negative = inhibition": "11.9%"}, {"smiles": "CC(C)c1cccc2nc3c(c([Si](C)(C)C(C)(C)C)c12)Cn1c-3cccc1=O", "activity, negative = inhibition": "-12.2%"}, {"smiles": "COc1ccc(C(=O)N2CC3(CC(c4ccc(Cl)cc4)=NO3)C[C@H]2C(=O)NCC(N)=O)cc1", "note": "(some centres not stated)", "activity, negative = inhibition": "-7.18%"}, {"smiles": "CCOC(=O)N1CCN(C(=O)c2ccc3nc(SCc4ccc(F)cc4)n(C)c3c2)CC1", "activity, negative = inhibition": "-13.8%"}, {"smiles": "CN1CCN(c2ncc3ncc(=O)n(Cc4cccs4)c3n2)CC1", "activity, negative = inhibition": "-10.8%"}, {"smiles": "O=C(N/N=C/c1ccco1)/C(=C/c1cccc([N+](=O)[O-])c1)NC(=O)c1ccccc1", "activity, negative = inhibition": "-15.4%"}, {"smiles": "[Cu].[O-]/N=C1/C(=[OH+])Nc2ccccc21.[O-]Nc1c(O)[nH]c2ccccc12", "activity, negative = inhibition": "-7.87% [at 11.4 µM]"}, {"smiles": "CCCN(C(=S)Nc1ccccc1)C1CCS(=O)(=O)C1", "note": "(configuration not stated)", "activity, negative = inhibition": "-4.85%"}, {"smiles": "CCOC(=O)c1c(C)c(C(=O)N2CCCCCC2)c(C)n1C", "AC50": "11.2 µM (active)"}, {"smiles": "CSc1ccc(Cl)c(C(=O)NCCOc2cc(C)ccc2C(C)C)c1", "AC50": "11.2 µM (active)"}, {"smiles": "O=C(Cc1ccccc1)Nc1ccccc1N1CCOCC1", "activity, negative = inhibition": "-25.1%"}, {"smiles": "C[C@]1(c2ccccc2)OC(C(=O)O)=CC1=O", "activity, negative = inhibition": "5.34%"}, {"smiles": "CCOC(=O)N1CCC(NC(=O)CCC(=O)N2CCOc3ccccc32)CC1", "activity, negative = inhibition": "-9.58%"}, {"smiles": "O=C(O)CN(CCN(CC(=O)O)CC(=O)O)CC(=O)O.[Cu]", "activity, negative = inhibition": "2.44% [at 11.4 µM]"}, {"smiles": "COc1cccc(Cn2c(=O)c(-c3ccc(Cl)cc3)nc3cnc(N4CCN(C)CC4)nc32)c1", "activity, negative = inhibition": "3.1%"}, {"smiles": "COc1ccc(C(CNC(=O)c2cc(=O)[nH]c3ccccc23)N2CCCC2)cc1", "note": "(configuration not stated)", "AC50": "14.1 µM (active)"}, {"smiles": "O=C(NC(=S)Nc1ccc(Oc2ccc(Cl)cc2)cc1)c1ccccc1", "activity, negative = inhibition": "-13.6%"}, {"smiles": "O=C1NC(O)=NC1(c1ccccc1)c1ccccc1", "activity, negative = inhibition": "1.34%"}, {"smiles": "C[C@@H]1/C=C\\CC(=O)OC[C@H](C)C(=O)N2CCC[C@@H]2C(=O)OC1", "activity, negative = inhibition": "7.63% [at 11.4 µM]"}, {"smiles": "CN(C)c1ncc2nc(CCc3ccccc3)c(=O)n(CCC#N)c2n1", "AC50": "2.51 µM (active)"}, {"smiles": "COc1ccc(C(OCCN2CCC[C@@H](C(=O)O)C2)(c2ccc(OC)cc2)c2ccc(OC)cc2)cc1", "activity, negative = inhibition": "5.69%"}, {"smiles": "CCC(C)NC(=O)C1CCN(C(=O)c2ccccc2)CC1", "note": "(configuration not stated)", "activity, negative = inhibition": "19.5%"}, {"smiles": "Cc1ccc([N+](=O)[O-])cc1N=C(c1cccc([N+](=O)[O-])c1)N1CCOCC1", "activity, negative = inhibition": "-24.8%"}, {"smiles": "Cc1cc(C(C#N)c2cccc(Cl)c2)n2ncnc2n1", "note": "(configuration not stated)", "activity, negative = inhibition": "-12.6%"}, {"smiles": "COc1ccc(C2=CSC(/N=C/c3ccc(F)cc3)=NN2)cc1", "activity, negative = inhibition": "9.92%"}, {"smiles": "Brc1ccc([C@H]2CN3CCSC3=N2)cc1", "activity, negative = inhibition": "-14.8%"}, {"smiles": "O=C(NC1CCCCC1)C12CC3CC(C1)CC(n1cncn1)(C3)C2", "AC50": "11.2 µM (active)"}, {"smiles": "COCC(=O)N1CCC2(CCCN(Cc3ccccc3OC)C2)CC1", "activity, negative = inhibition": "12.4%"}, {"smiles": "O=C(O)c1cc(C(=O)O)nc(C(=O)O)c1", "activity, negative = inhibition": "0.571% [at 11.4 µM]"}, {"smiles": "COC(=O)[C@@]1(Cc2ccc(F)cc2)[C@H]2c3cc(C(=O)N4CCCC4)n(Cc4ccc(S(C)(=O)=O)cc4)c3C[C@H]2CN1C(=O)c1ccccc1", "activity, negative = inhibition": "-15.9%"}, {"smiles": "COC(=O)[C@@]1(Cc2ccc(F)cc2)[C@@H]2[C@@H](CC(=O)[C@H]2CC(=O)C(=O)N(C)C)CN1C(=O)c1ccccc1", "activity, negative = inhibition": "1.19%"}, {"smiles": "COC(=O)N1CCC2(CCN(C(=O)Nc3cccc(F)c3)CC2)CC1", "AC50": "10 µM (active)"}, {"smiles": "Clc1ccc(-c2cc3ccccc3[nH]2)cc1", "activity, negative = inhibition": "-18.3%"}]}]}
